PubChem BioAssay AID722 (NMMLSC, 2007)
The campaign covered roughly 1,300 compounds. About 40 (3%) were called active. This excerpt belongs to a sample that is enriched for actives. Unmarked numbers belong to inactive results. No stated cut-off is given here; in the data, active means inhibition above about 30%; inactive means the rest.

The molecules below were run against fMet-Leu-Phe receptor (Homo sapiens) (UniProt P21462) (assay: FPR1 fluorescent ligand binding inhibitors, primary screen, cell-based, flow cytometry, SAR analysis (AID 722)). Settings: FPR-expressing cells, active compounds read high, concentration not given here.
Chain of fMet-Leu-Phe receptor (Homo sapiens) (P21462 whole entry, looked up): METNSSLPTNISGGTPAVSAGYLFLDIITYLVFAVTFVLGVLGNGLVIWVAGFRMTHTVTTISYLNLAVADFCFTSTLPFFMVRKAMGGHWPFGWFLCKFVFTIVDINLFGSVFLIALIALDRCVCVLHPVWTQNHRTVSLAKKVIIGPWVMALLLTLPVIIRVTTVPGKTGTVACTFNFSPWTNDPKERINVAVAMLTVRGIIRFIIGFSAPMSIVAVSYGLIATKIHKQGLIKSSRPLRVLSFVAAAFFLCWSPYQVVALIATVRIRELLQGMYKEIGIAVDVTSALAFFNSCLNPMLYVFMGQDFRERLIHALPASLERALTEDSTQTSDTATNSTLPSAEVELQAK

SMILES | inhibition
Cc1ccc(C2/C(=C(/O)c3ccccc3)C(=O)C(=O)N2Cc2cccnc2)cc1 (configuration not stated) | 5.2%
CCc1ccc(CN(Cc2ccco2)C(=O)c2ccccc2)cc1 | 2.2%
CCOC(=O)c1cc2ccccc2n1CC(=O)c1ccccc1 | -0.2%
O=C(C1=C(O)C(=O)N(CCCn2ccnc2)C1c1cccnc1)c1cc2ccccc2o1 (configuration not stated) | 40.4% (active)
COCCCN1C(=O)C(=O)/C(=C(/O)c2ccccc2)C1c1ccc(Cl)cc1 (configuration not stated) | 0.5%
COc1ccc(C2C(C(=O)c3cccs3)=C(O)C(=O)N2CCCn2ccnc2)cc1 (configuration not stated) | 42.2% (active)
O=C(C1=C(O)C(=O)N(c2nncs2)C1c1ccccc1F)c1cccs1 (configuration not stated) | -6.8%
COc1ccc(C2/C(=C(/O)c3ccccc3)C(=O)C(=O)N2CCO)c(OC)c1 (configuration not stated) | -12.1%
O=C1C(=O)N(c2nc3ccccc3s2)C(c2cccc(F)c2)/C1=C(\O)c1ccccc1 (configuration not stated) | 4.3%
CCc1cc2c(=O)c(-c3nc4ccccc4n3C)c(C)oc2cc1O | -2.5%
O=C1CSC(c2cccc(F)c2)N1c1c(F)cccc1F (configuration not stated) | 0.4%
CCOC(=O)c1c(NC(=O)C2CCCC2)sc2c1CCC(CC)C2 (configuration not stated) | -13.3%
COc1ccc(C2/C(=C(\O)c3ccccc3)C(=O)C(=O)N2CCCn2ccnc2)c(OC)c1 (configuration not stated) | 79.1% (active)
CCc1c(C)nc2c(-c3ccccc3OC)c(C)[nH]n2c1=O | 5.5%
CCOc1ccc(C2/C(=C(/O)c3ccccc3)C(=O)C(=O)N2CCO)cc1 (configuration not stated) | 1.5%
O=C1C(=O)N(Cc2cccnc2)C(c2ccc(Br)cc2)/C1=C(\O)c1ccccc1 (configuration not stated) | -0.7%
Cc1onc(-c2ccccc2Cl)c1C(=O)Oc1cccc(F)c1 | 3.6%
CCOC(=O)C1NN=C(C(=O)c2ccccc2)C1c1ccccc1 (configuration not stated) | -1%
CC(C)C(=O)N(Cc1ccco1)S(=O)(=O)c1cccc2cccnc12 | 82.2% (active)

SMILES | inhibition
O=C(C1=C(O)C(=O)N(CC2CCCO2)C1c1cccs1)c1ccco1 (configuration not stated) | -9.5%
CCc1c(C)sc(NC(=O)c2cccc(F)c2)c1C(=O)OC | -9.8%
Cn1c(OCc2cccnc2)nc2c1c(=O)n(Cc1ccc(F)cc1)c(=O)n2C | 1%
O=C(C1=C(O)C(=O)N(CCc2ccccc2)C1c1ccc([N+](=O)[O-])cc1)c1cccs1 (configuration not stated) | -7.4%
COc1cccc(N(Cc2nnc3n2CCCCC3)C(=O)Nc2ccccc2)c1 | -7.8%
C=CCC(CC=C)(NC(=O)c1cccc(C)c1)c1ccccc1 | 0.8%
Cc1nc2c(-c3ccc(Cl)cc3)c(C(F)(F)F)[nH]n2c(=O)c1Cc1ccccc1 | 50.1% (active)
COc1cccc(OC)c1C(=O)Oc1ccc2c(=O)c(-c3ccc(Cl)cc3)c(C(F)(F)F)oc2c1 | 4.7%
CC(C)(C)c1ccc(C2/C(=C(\O)c3ccccc3)C(=O)C(=O)N2Cc2cccnc2)cc1 (configuration not stated) | -8.3%
COCCN1C(=O)C(=O)/C(=C(/O)c2ccccc2)C1c1cc(OC)ccc1OC (configuration not stated) | 69.8% (active)
O=C1C(=O)N(CCN2CCOCC2)C(c2cccs2)/C1=C(\O)c1ccc(S(=O)(=O)N2CCOCC2)cc1 (configuration not stated) | -1.3%
CCOc1ccc(/C(O)=C2\C(=O)C(=O)N(CCN3CCOCC3)C2c2ccc(Br)cc2)c(C)c1 (configuration not stated) | -1.7%
COC(=O)c1c(NC(=O)c2cccc(Br)c2)sc2c1CCCC2 | -4.7%
CC(C)(C)c1ccc(C2/C(=C(\O)c3ccc(F)cc3)C(=O)C(=O)N2Cc2cccnc2)cc1 (configuration not stated) | -1.6%
O=C1C(=O)N(c2cccnc2)C(c2ccccc2[N+](=O)[O-])/C1=C(/O)c1ccccc1 (configuration not stated) | -2.9%
O=C(c1cccs1)N1c2ncnn2C2(CCCCC2)[C@@H]2CCCC[C@@H]21 | 0.9%
O=C1C(=O)N(CCN2CCOCC2)C(c2cccc(Br)c2)/C1=C(\O)c1ccccc1 (configuration not stated) | 1.8%
O=C(C1=C(O)C(=O)N(CCCN2CCOCC2)C1c1cccnc1)c1ccco1 (configuration not stated) | -9.2%
COc1ccc(C2C(C(=O)c3ccco3)=C(O)C(=O)N2CCN2CCOCC2)cc1 (configuration not stated) | 2.9%

SMILES | inhibition
CCOC(=O)c1c(NC(=O)c2ccc(Cl)cc2)sc(C)c1C | -1%
O=C1NC(c2cccc(F)c2)/C(=C(/O)c2ccc(Br)cc2)C1=O (configuration not stated) | 17%
CCOC(=O)c1c(NC(=O)c2cccnc2)sc2c1CCC(C(C)(C)C)C2 (configuration not stated) | -8%
COc1ccc(C(=O)Oc2ccc3c(=O)c(-c4ccc(OC)c(OC)c4)c(C(F)(F)F)oc3c2)cc1 | 9.4%
CCCC(=O)N(Cc1ccco1)S(=O)(=O)c1cccc2cccnc12 | 97.6% (active)
CC(=O)C1=C(O)C(=O)N(CCN2CCOCC2)C1c1ccc([N+](=O)[O-])cc1 (configuration not stated) | 5.7%
N#CCn1c(=O)n(Cc2ccccc2)c(=O)c2oc3ccccc3c21 | -0.8%
COc1cccc(C2/C(=C(/O)c3ccc(Cl)cc3)C(=O)C(=O)N2c2ccc(C)c(Br)c2)c1 (configuration not stated) | 0.2%
Cc1ccc(/C(O)=C2\C(=O)C(=O)NC2c2ccc(F)cc2)cc1 (configuration not stated) | 10%
COc1cccc(C2/C(=C(\O)c3ccc(F)cc3)C(=O)C(=O)N2Cc2cccnc2)c1 (configuration not stated) | 1%
O=C1CC(c2ccccc2C(F)(F)F)C2=C(CC(c3cccs3)CC2=O)N1 (configuration not stated) | 32.3% (active)
CCN(C(=O)c1noc2c1CCCCC2)c1cccc(C)c1 | -6.2%
COc1ccc(-c2c(C)[nH]n3c(=O)cc(Cc4ccccc4)nc23)cc1 | -1.1%
COc1ccc(C2C(C(=O)c3cccs3)=C(O)C(=O)N2CCN2CCOCC2)c(OC)c1 (configuration not stated) | 62% (active)
COc1cccc(C2C(C(C)=O)=C(O)C(=O)N2c2ccc(C)c(Br)c2)c1 (configuration not stated) | -9%
COc1ccc(/C(O)=C2/C(=O)C(=O)N(CCc3c(C)[nH]c4ccccc34)C2c2ccc(Cl)cc2)cc1 (configuration not stated) | 4.2%
Cc1cc(N2C(=O)CSC2c2ccccc2F)ccc1Br (configuration not stated) | 0.4%
Cc1ccc(/C(O)=C2\C(=O)C(=O)NC2c2ccccc2)cc1 (configuration not stated) | 0.5%
Cc1cccc(N2C(=O)C(=O)/C(=C(/O)c3ccccc3)C2c2cccc(F)c2)c1 (configuration not stated) | 4.1%
